Source: PubChem BioAssay
Calls of active or inactive are those of the source. The rule behind the calls is not given here.

The compounds below were run against Pantothenate synthetase (Mycobacterium tuberculosis (strain ATCC 25618 / H37Rv)) (UniProt P9WIL5) (assay: Recombinant Mtb pantothenate synthetase (PanC) inhibitors, coupled enzyme, confirmatory (AID 375;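 note: 0% = full reaction with vehicle and 100% = no enzyme background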)). Conditions: coupled enzyme assay; at 10 µM, stronger effect = higher value.
Chain of Pantothenate synthetase (Mycobacterium tuberculosis (strain ATCC 25618 / H37Rv)) (P9WIL5 whole entry, looked up): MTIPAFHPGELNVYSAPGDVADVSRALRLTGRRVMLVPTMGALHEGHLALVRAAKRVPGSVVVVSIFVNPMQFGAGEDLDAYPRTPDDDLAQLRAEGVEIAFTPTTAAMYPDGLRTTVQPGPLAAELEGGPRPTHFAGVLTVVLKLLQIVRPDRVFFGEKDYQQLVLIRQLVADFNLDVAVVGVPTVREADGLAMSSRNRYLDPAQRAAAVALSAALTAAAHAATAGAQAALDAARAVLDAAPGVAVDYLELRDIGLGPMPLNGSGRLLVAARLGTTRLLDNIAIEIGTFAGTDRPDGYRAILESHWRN

Compound | inhibition
Cc1cccc(OCC(=O)Nc2ccc(N3CCCC3)cc2)c1C | 0% (inactive)
COc1ccc(N2CCN(C(c3cccc(OC)c3OC)c3nnnn3C3CCCC3)CC2)cc1 (stereo not given) | 0% (inactive)
COc1cccc(CN=CC2=C(O)CC(C)(C)CC2=O)c1OC | 0% (inactive)
COC(=O)CN(Cc1ccco1)S(=O)(=O)c1ccccc1 | 1% (inactive)
O=C(CCCNS(=O)(=O)c1ccccc1)NCc1ccco1 | 0% (inactive)
CCOC(=O)N1CCC(NC(=O)Cc2ccc(-n3c(=O)[nH]c4ccccc4c3=O)cc2)CC1 | 3% (inactive)
CC(C)N=c1cc2n(-c3ccc(Cl)cc3)c3ccccc3nc-2cc1Nc1ccc(Cl)cc1 | 0% (inactive)
O=C(NC1=NCCS1)c1nc(-c2ccccc2)n(-c2ccccc2)n1 | 3% (inactive)
COc1cccc(/C=N/n2c(-c3ccco3)nc3ccccc3c2=O)c1 | 1% (inactive)
COC(=O)c1ccc(COc2ncnc3c(Cl)cc(Cl)cc23)o1 | 0% (inactive)
COc1ccc(C(N)=O)cc1N | 0% (inactive)
COc1ccccc1S(=O)(=O)Cc1ccc(C(=O)N2CCN(c3ccccn3)CC2)o1 | 0% (inactive)
CCC(C)(C)NC(=O)C(OC(=O)c1ccco1)c1ccccc1OC (stereo not given) | 0% (inactive)
CCOC(=O)c1ccc(N2C(=O)C3CC=CCC3C2=O)cc1 (stereo not given) | 1% (inactive)
O=S(=O)(Nc1ccc(Cc2ccncc2)cc1)N1CCCC1 | 0% (inactive)
COC(=O)Cn1ncc2c(C)n(Cc3ccccc3)c(C)c2c1=O | 2% (inactive)
Cc1noc(C)c1S(=O)(=O)N1CCCC(C(=O)NCCc2ccc(Cl)cc2)C1 (stereo not given) | 3% (inactive)
Cc1cc2c(c(=O)o1)C(Cc1ccccc1)C(C#N)=C(N)O2 (stereo not given) | 1% (inactive)
O=c1[nH]c2sc3c(c2c2nncn12)CCCC3 | 0% (inactive)
CCN(CC)C(=O)C1CCN(CC2CC=CCC2)CC1 (stereo not given) | 0% (inactive)

Compound | inhibition
COc1ccc2c(=O)c3c(=O)n(Cc4ccco4)c(C(C)C)nc3oc2c1 | 0% (inactive)
C1CCN=C(Nc2nc3c(s2)CCCC3)CC1 | 3% (inactive)
O=C(CN1CCN(Cc2ccc3c(c2)OCO3)CC1)Nc1ccc2c(c1)OCCO2 | 0% (inactive)
O=C(Nc1ccc2[nH]c3c(c2c1)CCCC3)c1ccco1 | 0% (inactive)
COc1ccc(C(C(C(=O)c2ccco2)N2CCOCC2)N2CCOCC2)cc1 (stereo not given) | 11% (inactive)
CCCC(=O)Nc1ccccc1-c1nnn(CC(=O)Nc2ccc(OCC)cc2)n1 | 0% (inactive)
O=C(NCC(F)(F)F)N1CCOCC1 | 0% (inactive)
O=C1c2ccccc2C(=O)N1C/C=C/c1ccccc1 | 2% (inactive)
CCOC(=O)C1CCN(C(=O)COc2ccc(S(=O)(=O)NC(C)C)cc2Cl)CC1 | 0% (inactive)
CCOc1ccc(-c2cc(CCCC(=O)N3CCN(c4ccc(OC)cc4)CC3)no2)cc1 | 0% (inactive)
CCN(CC)CCN1C(=O)C(O)=C(C(=O)c2ccco2)C1c1ccccn1 (stereo not given) | 8% (inactive)
Brc1c(NC2=NCCN2)ccc2nccnc12 | 0% (inactive)
CC1(C)CC(=O)C2=C(C1)NC(=O)CC2C(=O)NCc1ccc(F)cc1 (stereo not given) | 0% (inactive)
COc1ccccc1NC(=O)NCc1ccc2c(c1)OCO2 | 1% (inactive)
CC(=O)c1nnn(-c2nc(N3CCCC3)nc(N(c3ccccc3)c3ccccc3)n2)c1C | 0% (inactive)
CC(C)C(OC(=O)c1ccco1)C(=O)NCc1ccccc1 (stereo not given) | 5% (inactive)
O=C(CN1CCN(Cc2ccccc2)CC1)Nc1ccc(Cl)cn1 | 3% (inactive)
Cc1ccc2c(c1)C(N1CCCC1=O)CC(c1ccco1)N2 (stereo not given) | 0% (inactive)
COc1ccc(-n2c(=O)[nH]cc(C(=O)Nc3ccc(NC(C)=O)cc3)c2=O)cc1 | 6% (inactive)
CCc1nnc(NC(=O)CSc2nnc(CSc3nc(C)cc(C)n3)n2CC)s1 | 1% (inactive)
